ABHD5-PLIN5 inh: blocks binding of human ABHD5 to perilipin-5. Q00G26+Q8WTS1. Split G. princeps luciferase complementation, luminescence, 4 h. inhibition, % at 4 µM. actives 0.78% (n = 360,000);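 active = inhibition above the mean inhibition across every tested compound plus 3 SD, cut at about 22% in these data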;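 also: 0% = DMSO only wells and the 100% control is not disclosed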
NTR1 ag: activates human neurotensin receptor 1 | P30989 | NTR1-U2OS beta-arrestin-GFP spot imaging, agonist mode | activation, % at 20 µM | actives 0.17% (n = 330,000);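 active = activation at or above 40% of the spot to cytoplasm intensity ratio, with at least 20 cells analyzed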;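 also: 0% = DMSO without peptide and 100% = 100 nM NTR1 peptide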
NOD2 RIPK2 PPI: NOD2-RIPK2 protein interaction inhibition; inhibition, % at 4.98 µM; CHO BLA complementation NOD2-RIPK2, CCF4 ratio; O43353; actives 0.38% (n = 360,000); in the data active = inhibition above about 21%;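 also: 0% = vehicle only and 100% = reference blocker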
TLR4 MyD88 comp: TLR4-MyD88 interaction inhibition in cells. HeLa CL3-4 TLR4/MyD88 BLA complementation, FRET ratio. inhibition, % at 8.4 µM. actives 0.18% (n = 200,000); in the data active = inhibition above about 25%;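 also: 0% = vehicle and 100% = reference inhibitor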
TLR9-MyD88 block: TLR9-MyD88 interaction inhibition; Q9NR96+Q99836; CHO BLA complementation TLR9-MyD88, CCF4 FRET ratio; inhibition, % at 4.98 µM; actives 0.21% (n = 340,000);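 active = inhibition above the mean over all tested compounds plus 3 SD, cut at about 21% in these data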;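 also: 0% = DMSO only wells and 100% = clavulanate BLA inhibitor control wells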
B2AR ag: agonists of human beta-2 adrenergic receptor inducing internalization; actives 0.43% (n = 340,000); AID 504454; Am2.2-beta2AR cells, FAP receptor internalization, flow cytometry; response, % (concentration not given with the values);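 active = response above a set limit, near 3 SD of response in nonfluorescent compounds, cut at about 42% in these data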
NTR1 ag confirm: confirmation of agonists of human NTR1; shares compounds with NTR1 ag; NTR1-U2OS beta-arrestin-GFP translocation imaging; actives 38% (n = 480); activation, % at 20 µM; AID 504550;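 active = mean activation at 20 µM of at least 40%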;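 also: 0% = DMSO without peptide and 100% = 100 nM NTR1 peptide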
B2AR ag CP1: human beta-2 adrenergic receptor agonism, cherry pick; shares compounds with B2AR ag; Am2.2-beta2AR cells, FAP surface receptor, flow cytometry; active compounds read low; percent response (surface receptor), % at 10 µM; actives 25% (n = 1,100);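 active = surface receptor percent response at or below 58%, roughly 3 SD from nonfluorescent compounds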
FAP fluor counter: fluorescence artifact in beta-2AR agonist FAP counterscreen; shares compounds with B2AR ag; Am2.2 cells, FAP fluorogen flow cytometry; active compounds read low; calls only at 10 µM; 1,100 tested, under 10 active; AID 588765;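 active = percent response below a set limit in fluorescence channel 1 and below 50% in channel 8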
ABHD5 PLIN5 conf: ABHD5-PLIN5 interaction inhibition, confirmed. shares compounds with ABHD5-PLIN5 inh. biochemical ABHD5-PLIN5 interaction, luminescence. inhibition, % at 4 µM. actives 67% (n = 2,200). AID 651612; in the data active = inhibition above about 23%;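 also: 0% = DMSO vehicle wells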
HNF4 counter: HNF4 split-luciferase signal hit, counter-screen | inhibition, % at 4 µM | HNF4 dimerization, luminescence, biochemical | actives 77% (n = 2,200) | shares compounds with ABHD5-PLIN5 inh;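 active = mean inhibition across replicate wells exceeding the computed hit threshold, cut at about 13% in these data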;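 also: light from luciferase halves that rejoin when HNF4 fusion proteins dimerize; 0% = DMSO only wells and the 100% control is not given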
Target sequence (P41235 whole entry, looked up, the tested form may be a part): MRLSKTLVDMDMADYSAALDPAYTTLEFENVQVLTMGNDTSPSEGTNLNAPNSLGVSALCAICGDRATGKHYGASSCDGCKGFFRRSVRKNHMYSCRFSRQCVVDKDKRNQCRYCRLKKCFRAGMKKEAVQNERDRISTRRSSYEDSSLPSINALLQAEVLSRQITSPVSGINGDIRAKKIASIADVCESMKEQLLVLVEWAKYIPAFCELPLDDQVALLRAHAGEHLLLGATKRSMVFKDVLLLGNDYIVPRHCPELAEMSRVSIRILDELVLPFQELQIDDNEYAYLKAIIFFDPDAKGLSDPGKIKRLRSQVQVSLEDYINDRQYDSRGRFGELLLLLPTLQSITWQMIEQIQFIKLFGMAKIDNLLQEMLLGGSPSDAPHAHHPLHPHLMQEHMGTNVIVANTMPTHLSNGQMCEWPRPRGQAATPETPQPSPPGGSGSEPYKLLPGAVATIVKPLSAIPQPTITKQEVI
NOD2-RIPK2 conf: NOD2-RIPK2 interaction inhibition confirmed; CHO cells, NOD2-RIPK2 BLA complementation, CCF4 FRET; AID 624370; shares compounds with NOD2 RIPK2 PPI; actives 70% (n = 1,200); inhibition, % at 4.98 µM;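 active = mean inhibition across replicates above a set limit taken from the earlier primary screen, cut at about 21% in these data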;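 also: 0% = DMSO-only wells and the high end = clavulanate BLA-blocked wells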
BLA counter: hits BLA reporter in NOD2-RIPK2 inhibitor counterscreen | inhibition, % at 4.98 µM | shares compounds with NOD2 RIPK2 PPI | actives 57% (n = 1,200) | CHO BLA reporter, CCF4 FRET ratio | AID 624371;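 active = mean inhibition above the low-control mean inhibition plus three low-control SD, cut at about 11% in these data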;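 also: 0% = DMSO only wells and 100% = clavulanate high control wells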
Starred values were filed as active, the others as inactive; i = inactive; · = no result shown; ! = not active in a repeat. Most compounds without a hit are left out; they make up all but 1.5% or so of the library.

SMILES	ABHD5-PLIN5 inh	NTR1 ag	NOD2 RIPK2 PPI	TLR4 MyD88 comp	TLR9-MyD88 block	B2AR ag	others
C=CCNc1ncnc2c1ncn2[C@H]1CN(CCOC)C[C@@H](CO)O1	-1	·	-3	·	·	·
C[C@@H]1CCCCO[C@H](CN(C)S(=O)(=O)c2cn(C)cn2)[C@@H](C)CN([C@H](C)CO)C(=O)c2cc(NC(=O)c3ccncc3)ccc2O1	0	·	4	·	10	·
Cn1ccnc1Sc1cc(NCCCO)c([N+](=O)[O-])c2nonc12	26*	45*	27*	4	13	46*	NTR1 ag confirm=72*;ABHD5 PLIN5 conf=29*;HNF4 counter=95*;NOD2-RIPK2 conf=31*;BLA counter=8
CN(C)CC(C(=O)c1ccccc1)c1ccccc1 (centres undefined)	31*	2	23*	23	-3	56*	B2AR ag CP1=82;FAP fluor counter=i;ABHD5 PLIN5 conf=13;HNF4 counter=100*;NOD2-RIPK2 conf=13;BLA counter=-2
CC1(C(=O)Nc2cnc3ccccc3c2)CCN1C(=O)C/C=C/c1ccccc1 (centres undefined)	8	·	-10	·	·	·
Cc1cnn(-c2nc(-c3ccccc3)cc(-c3ccccc3)n2)c1	-2	15	-7	-15	4	42*	B2AR ag CP1=16*;FAP fluor counter=i
Cc1c(C(=O)NCc2ccc3c(c2)OCCO3)sc(=O)n1Cc1ccccc1C(F)(F)F	2	·	-12	·	·	·
Cc1ccc(NC(=O)c2cc(N3C(=O)C=CC3=O)ccc2N2CCOCC2)cc1	29*	·	-2	4	19	123*	B2AR ag CP1=42*;FAP fluor counter=i;ABHD5 PLIN5 conf=51*;HNF4 counter=98*
CC(C)c1ccc2c(c1)CC[C@H]1[C@](C)(CN)CCC[C@]21C	1	·	-2	·	-6	50*!	B2AR ag CP1=79;FAP fluor counter=i
CCOC(=O)C1=C(CSc2nc3c(cc2C#N)CCC3)OC(N)=C(C#N)C1c1ccccc1 (centres undefined)	-13	-1	-1	-5	-56	3
CN1CCS/C1=C/C=C1\SC(=S)N(CC(=O)O)C1=O	10	0	-6	2	-1	5
COc1ccc(NC(=O)C2(C)Cc3c(-c4cccc(NC(C)=O)c4)ccnc3O2)cn1 (centres undefined)	4	·	12	·	·	·
CCCCCCCCN1C(=O)[C@H](CC(=O)NCc2ccc(OC)c(OC)c2)C[C@@]2(C(=O)OC)CCCCC=C12	-5	·	-7	·	·	·
O=C(/C=C/[C@H]1O[C@@H](n2cnc3c(NC(=O)c4ccccc4)ncnc32)[C@H](O)[C@@H]1O)NCc1cccc2ccccc12	7	·	-2	·	·	·
CC1=NNC(=O)/C1=C\c1cn(-c2ccccc2)nc1-c1ccc(Cl)cc1	32*	101*	2	10	0	108*	NTR1 ag confirm=78*;ABHD5 PLIN5 conf=56*;HNF4 counter=91*
O=C1Nc2ccc(Br)cc2/C1=C/C1CC=CCC1 (centres undefined)	25*	42*	8	7	-1	21	NTR1 ag confirm=9;ABHD5 PLIN5 conf=53*;HNF4 counter=38*
Nc1cccc(-c2c[nH]c3ncc(-c4cccnc4)cc23)c1	-1	·	-5	·	3	14
OC(c1ccccc1)(c1ccccc1)C1CCN(CCCOc2cccc(OC(F)(F)F)c2)CC1	-11	·	5	·	·	·
CCCCNC(=O)C1(C)CCCCN1CC(=O)c1ccc(OC)cc1 (centres undefined)	-5	·	-30	·	·	·
N#Cc1ccc(-c2cccnc2)nc1SCc1ccc(Cl)cc1Cl	-1	10	-10	3	8	52*	B2AR ag CP1=71;FAP fluor counter=i
O=C(Oc1ccc(Br)cc1C(=O)/C=C/c1ccccc1F)c1ccco1	73*	55*	14	-5	10	58*	NTR1 ag confirm=40*;ABHD5 PLIN5 conf=99*;HNF4 counter=93*
CC(C)(C)c1cnnn1-c1ccc(C=O)cc1	-5	2	-10	-1	-4	-6
C#CCN(C[C@@H]1[C@@H](OC(=O)NCc2ccccc2F)[C@@H](OC(=O)NCc2ccccc2F)Cn2c(=O)n(CCCCCC)c(=O)n21)S(=O)(=O)c1ccc(C)cc1	-7	·	-2	·	1	·
Cc1nnnn1/C(=C\c1ccccc1)C(=O)OCC(=O)N(C)C1CCS(=O)(=O)C1 (centres undefined)	12	1	-1	14	0	0
Nc1ccc2c(c1)C(=O)c1ccccc1C2=O	3	-1	-7	·	5	9
SMILES	ABHD5-PLIN5 inh	NTR1 ag	NOD2 RIPK2 PPI	TLR4 MyD88 comp	TLR9-MyD88 block	B2AR ag	others
CCOC(=O)COc1cccc2c(=O)n(CC(=O)NCc3ccccc3)ccc12	-2	4	5	·	13	19
O=C(c1cc(Cl)cc(Cl)c1)N1CCC(=O)N([C@H](COCc2ccccc2)Cc2ccccc2)CC1	6	·	-8	·	·	·
CCc1ccc2c(c1)/C(=C/C(=O)c1cccs1)C(=O)N2	83*	42*	47*	17	11	78*	NTR1 ag confirm=57*;ABHD5 PLIN5 conf=90*;HNF4 counter=96*;NOD2-RIPK2 conf=42*;BLA counter=2
O=C(CN(c1cccc(C(F)(F)F)c1)S(=O)(=O)c1ccc(Cl)c([N+](=O)[O-])c1)NCc1ccccc1Cl	6	9	18	-2	4	23
COC(=O)c1ccc2c(c1)C(C)(C)C(/C=C/c1ccc(O)cc1)=[N+]2C	71*	46*	26*	-5	16	49*	NTR1 ag confirm=51*;ABHD5 PLIN5 conf=102*;HNF4 counter=101*;NOD2-RIPK2 conf=71*;BLA counter=-5
N#C/C(=C\c1c(Cl)cccc1Cl)c1nc2ccccc2o1	0	27	16	12	5	-3	B2AR ag CP1=142;FAP fluor counter=i
O=C(c1ccc(Br)cc1)C(CN1CCOCC1)c1ccccc1 (centres undefined)	29*	60*	26*	·	14	21	NTR1 ag confirm=71*;ABHD5 PLIN5 conf=52*;HNF4 counter=94*;NOD2-RIPK2 conf=27*;BLA counter=-3
O=[N+]([O-])c1ccc(C2CC(c3ccccc3)=Nc3ccccc3S2)cc1 (centres undefined)	79*	62*	4	·	-5	-9	NTR1 ag confirm=13;ABHD5 PLIN5 conf=26*;HNF4 counter=88*
CC(C)c1nc2oc3c(N(C)CCO)ncnc3c2c2c1CCC2	-4	2	2	·	-13	-10	B2AR ag CP1=148;FAP fluor counter=i

Screens as filed in PubChem.
